# Sampled rows, rich in hits. Any-hit rate of the full collection: about 8.6%.
# Lassa entry: Lassa virus entry inhibition; Potency, µM (titrated, usually from 49.2 µM), for the others: at the top dose activity change, negative = inhibition, actives largely listed as inhibitors; AID 720533; hit rate 4.1% among 18,000; Lassa virus pseudotyped entry inhibition, cell-based qHTS
# MARV entry inh: Marburg virus entry inhibition. Marburg virus pseudotype entry/binding inhibition, cell-based. Potency, µM (top dose mostly 49.2 µM), for inactives: top-dose activity change, negative = inhibition, actives largely listed as inhibitors. hit rate 6.5% among 18,000. AID 720532
# The depositor's hits bear a star; ? = inconclusive; . = no result given; ! = not confirmed by another sample; [ ] = another dose, or the depositor's remark. Calls follow the shape of the full dose curve; tested in HEK293 cells. % is scaled to controls: 0 for no effect and ±100 for the full control effect; potency is read from the fitted curve at half-maximal effect.
SMILES,Lassa entry,MARV entry inh
CCC(=O)O[C@@](Cc1ccccc1)(c1ccccc1)[C@@H](C)CN(C)C,-1%[17.8 µM],6%[17.8 µM]
Cc1cc(I)ccc1Nc1c(C(=O)NOCC2CC2)cc(F)c(F)c1F,?,11µM*
CCOC(=O)C1=C(CCl)NC(=O)N(C(C)=O)C1c1ccccc1 (centres undefined),.,-22%[8.59 µM]
COC(=O)[C@@]1(C=C2c3ccc(OC)cc3[C@@H](OC)[C@@H]2C)[C@@H]2C=CC[C@@H]21,-26%[8.59 µM],-11%[8.59 µM]
COC1=CC23CCCN2CCc2cc4c(cc2C3C1O)OCO4 (centres undefined),-5%,3%
C=C1[C@@H]2CCN3C(=O)N[C@@H](c4ccccc4)[C@@]1(C(=O)OCC)C23 (some centres undefined),17%[8.59 µM],?
C=C(C(C)=O)C(O)C=Cc1ccco1 (centres undefined),0%[8.59 µM],3%[8.59 µM]
COC1=CC2C(=O)C(C(c3ccccc3)C2C)C1(O)c1cccc(OC)c1 (centres undefined),8%[8.59 µM],15%[8.59 µM]
O=c1oc2ccccc2c(O)c1Cc1c(O)c2ccccc2oc1=O,7.9µM*!,-23%[17.8 µM]
COc1cc(-c2cc(C)c3cccc(OC)c3n2)cc2c1OCCN(C(=O)CCn1ccc(C)n1)C2,35µM*,-1%
CNCC[C@@H](Oc1ccccc1C)c1ccccc1,3%,28µM*!
COc1ccc2c(c1)CCc1cnc(-n3ncc(C(=O)NCc4cc(C)no4)c3C3CC3)nc1-2,0%,39%
Cc1ccc2c(c1)C1(CCN(CCc3nc(-c4ccccc4)oc3C)CC1)OC(=O)N2,13µM*,?
CCOC(=O)C1(c2ccccc2)CCN(CCC(C#N)(c2ccccc2)c2ccccc2)CC1,7.9µM*,2.5µM*
C=CC[C@@H]1C=C[C@H](ON=C(C)CCN2CCc3nc(CC)c(CC)cc3C2)[C@H](CO)O1,-29%[8.59 µM],?
N=C(N)SCCc1ccc(OCc2ccc([N+](=O)[O-])cc2)cc1,-15%,14µM*
CCOc1ccc(C=C2SC(=O)N(CCN)C2=O)cc1,13µM*,11µM*
COc1cccc([C@H]2Oc3ccc(OC)cc3C(=NO[C@@H](C)CN3CCCCc4nc(C)c(C)cc43)[C@H]2O)c1,-16%[8.59 µM],-17%[8.59 µM]
c1ccc2c(c1)Sc1ccccc1N2CC1CN2CCC1CC2 (centres undefined),?,13µM*
NC12CC3CC(CC(C3)C1)C2,1%,32µM*!
Oc1ccc(Nc2nc(-c3ccc(Cl)cc3)cs2)cc1,13µM*,?
CC1(C)O[C@H]2O[C@H]([C@H](O)CON=C3[C@H]4CCn5c(=O)n(-c6ccccc6)c(=O)n5[C@@H]4[C@H](O)[C@@H]4O[C@H]34)[C@H](O)[C@@H]2O1,20%[8.59 µM],39%[8.59 µM]
Cc1ccc(F)cc1S(=O)(=O)NCc1nc(N2CCCC2)c2cccc(C)c2n1,-10%,13µM*
COC(=O)C1=C(C)N(Cc2ccccc2)C(=NCC(C)C)NC1c1ccc(Br)cc1 (centres undefined),-1%[8.59 µM],5%[8.59 µM]
COC(=O)c1cc2c(s1)-c1ccccc1OC2,2%,33%
SMILES,Lassa entry,MARV entry inh
C[C@@H]1CC[C@H]2C(=O)N(Cc3ccc(Cl)cc3)C[C@H](O)CN2[C@@H]1c1ccc(Br)cc1,-8%[8.59 µM],29%[8.59 µM]
CC(=O)OC1CCC23C(=O)OC45CCC(C6=CC(=O)OC6)C4(C)CCC2C5CCC3(O)C1 (centres undefined),1.3µM*,0.56µM*
O=C(C1CCCCC1)N1C[C@@H](O)[C@@H](n2cc(C3CC3)nn2)C[C@@H]1c1ccc(Cl)cc1,11%,-19%
COc1ccc2c3c([nH]c2c1)C(C)=NCC3,-7%,?
CN(CCc1ccc(Cl)c(Cl)c1)C[C@@H](O)COc1ccc(NS(C)(=O)=O)cc1,-21%,14µM*
C[C@H]1[C@H](O)[C@@H](N=[N+]=[N-])CCO[C@H]1c1ccccc1,-6%[8.59 µM],-12%[8.59 µM]
Cc1cccc(CN2CCN([C@H]3C[S+](=O)([O-])N[C@H]3COCc3ccccc3)CC2)c1,45%,?
COc1cc(/C=C/C(=O)N2CCN(CC(=O)N3CCCC3)CC2)cc(OC)c1OC,-12%,12%
Oc1ccc2c3c1O[C@H]1c4[nH]c5c(c4C[C@@]4(O)[C@@H](C2)N(CC2CC2)CC[C@]314)C[C@]1(O)[C@H]2Cc3ccc(O)c4c3[C@@]1(CCN2CC1CC1)[C@@H]5O4,-10%,3%
CC(=O)OC[C@H]1O[C@@H](ON=C2C[C@@H](O)[C@@H](O)[C@@H]3[C@H]4C(=O)N(Cc5ccccc5)C(=O)[C@@H]4CC[C@@H]23)[C@H](OC(C)=O)[C@@H](OC(C)=O)[C@H]1OC(C)=O,21%[8.59 µM],-9%[8.59 µM]
CCCCCCCCCCCCOCCOCCOCCOCCO,-15%,-48%
CCN[C@H](C)Cc1cccc(C(F)(F)F)c1,-14%[107 µM],-24%[107 µM]
C[C@H]1COc2cc(F)ccc2S(=O)(=O)N1,-11%,?
COC(=O)N[C@@H](c1ccco1)[C@]1(C(C)=O)CCCC1=O,5%[8.59 µM],?
O=C1[C@H]2[C@@H]3[C@@H](O)[C@H](O)CC(=NOCc4ccccc4)[C@@H]3CC[C@H]2C(=O)N1C[C@@H]1CCCO1,9%[8.59 µM],6%[8.59 µM]
COc1ccc(C=CNC(=O)c2ccc(OC)cc2)cc1,3%[8.59 µM],18%[8.59 µM]
Clc1ccc2c(c1)CCc1cccnc1C2=C1CCNCC1,25µM*,10µM*
CC(C)CON=C1C[C@@H](O)[C@@H](O)[C@@H]2[C@H]3C(=O)N(Cc4ccccc4)C(=O)[C@@H]3CC[C@@H]12,-10%[8.59 µM],1%[8.59 µM]
COC(=O)[C@@]1(C=C2c3ccccc3[C@@H](OC)[C@@H]2C)[C@@H]2Oc3ccccc3[C@@H]21,.,0%[8.59 µM]
COC(=O)N[C@@H](c1ccccc1)C(C(=O)OC)C(=O)OC,-9%[8.59 µM],45%[8.59 µM]
CCCCOc1cc(C(=O)OCCN(CC)CC)ccc1N,-15%[17.8 µM],-16%[17.8 µM]
NC(N)=NCCNS(=O)(=O)c1cccc2cnccc12,15%,5%
O=S(=O)(c1cccc2c(Cl)cccc12)N1CCCNCC1,?,8.9µM*

# Screening results from PubChem BioAssay.
